Screening data (PubChem)
Most compounds without a hit are left out; they make up all but 32% or so of the library.
CYP2C9 inh = blocks human cytochrome P450 2C9 | P11712 | CYP2C9 Supersomes, luciferin-H conversion, luminescence | inhibition, % at 5 µM | hit rate 20% among 96,000;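 active = blocking of liver enzyme CYP2C9 beyond about 50% at 5 µM, limit read from the data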
CYP2C9 activ = increases human cytochrome P450 2C9 activity; hit rate 1.4% among 96,000; activation factor at 5 µM; recombinant CYP2C9, luciferin-H conversion, luminescence; stronger effect = higher value; factor 1 = untreated enzyme, 0 = blocked;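 active = activation factor of 2 or more for CYP2C9 at a 5 µM dose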
PostGolgi yeast = growth inhibition of a yeast mutant, post-Golgi transport screen; hit rate 0.9% among 98,000; inhibition, % at 10 µM; AID 739; post-Golgi transport phenotypic cell assay;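 also: yeast cells grown in 1536-well plates; yeast grown about 18 h at 30C before absorbance read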
CYP2C19 act = activators of human cytochrome P450 2C19. 96,000 tested, under 10 active. AID 1025. activation factor at 5 µM. recombinant CYP2C19, luciferin-H EGE luminescence; stronger effect = higher value; 0 = fully inhibited enzyme, 1 = untreated enzyme;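 active = activation factor of at least 2 at 5 µM in the primary screen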
Target sequence (P33261 whole entry, looked up): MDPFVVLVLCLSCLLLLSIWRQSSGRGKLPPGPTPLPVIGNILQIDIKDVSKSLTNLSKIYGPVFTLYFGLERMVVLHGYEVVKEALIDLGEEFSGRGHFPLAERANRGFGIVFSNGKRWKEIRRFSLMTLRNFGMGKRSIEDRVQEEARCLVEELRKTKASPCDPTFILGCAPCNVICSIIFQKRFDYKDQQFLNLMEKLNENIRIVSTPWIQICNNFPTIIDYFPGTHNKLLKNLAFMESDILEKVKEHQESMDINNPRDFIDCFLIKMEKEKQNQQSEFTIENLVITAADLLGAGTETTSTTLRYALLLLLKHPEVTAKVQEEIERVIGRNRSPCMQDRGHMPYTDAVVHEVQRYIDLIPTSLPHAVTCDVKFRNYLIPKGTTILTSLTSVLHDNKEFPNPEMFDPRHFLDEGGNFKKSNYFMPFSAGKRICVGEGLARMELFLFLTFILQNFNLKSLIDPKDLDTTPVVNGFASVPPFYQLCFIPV
PostGolgi ctrl = growth of the yeast control strain, post-Golgi counter-screen; AID 738; inhibition, % at 10 µM; hit rate 5% among 98,000; efflux-deficient yeast background strain, growth absorbance A615, 16 h
CYP2C19 inh = inhibitors of human CYP2C19; P33261; CYP2C19 Supersomes, luciferin-H EGE luminescence, 30 min; inhibition, % at 5 µM; hit rate 21% among 96,000; AID 778;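 active = CYP2C19 inhibition above a set limit at 5 µM in the primary screen, cut at about 50% in these data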
Large screens that a line does not name were inactive. Rule as the data show it, unless noted: active = inhibition above about 30%; inactive = the rest.

COc1cccc(CNCc2ccc(SC)cc2)c1OC	CYP2C19 inh 100.3
O=C(Cn1c(=O)oc2cc(S(=O)(=O)N3CCCC3)ccc21)NC1CCCc2ccccc21 (stereo not given)	CYP2C9 inh 58
COC(=O)C1=C(C)N=C2SCCC(=O)N2C1c1cccs1 (stereo not given)	none
CC(=O)N(CC(=O)O)c1ccccc1C(=O)O	none
CCn1c(N2CCC(Cc3ccccc3)CC2)nc2c1c(=O)[nH]c(=O)n2C	CYP2C9 inh 53.7, PostGolgi ctrl 37.2, CYP2C19 inh 77.4
COc1cccc(N2CCN(c3ncnc4c3cnn4-c3ccc(C)cc3C)CC2)c1	PostGolgi ctrl 45.6
CCn1c(CSCc2ccc(C)cc2)nnc1SCC(=O)NCc1ccccc1	CYP2C9 inh 54
Cc1ccc(C(C(=O)NCc2ccco2)N(C(=O)CNC(=O)c2cccs2)c2c(C)cc(C)cc2C)cc1 (stereo not given)	none
C/C(=N/Oc1nc(C)cc(C)n1)c1ccccc1	none
Cc1ccccc1-c1nc(CN2CCC(C(=O)N3CCN(c4ccccn4)CC3)CC2)c(C)o1	CYP2C9 inh 55.4
O=Cc1ccc2noc(-c3ccc(Cl)cc3)c2c1	none
CCn1c(SCC(=O)Nc2ccc(NC(C)=O)cc2)nnc1C1CC1	none
Cc1ccc(C(=O)Cn2c(C(=O)/C=C/c3ccccc3)nc3ccccc32)cc1	none
COc1ccc(Cl)cc1NC(=O)Cn1c(=O)n2nc(C)nc2c2ccccc21	CYP2C19 inh 59
Cc1cc(C(=O)CSc2nn(-c3ccccc3)c(=S)s2)c(C)n1Cc1ccco1	none
C/C(N)=C(/C#N)C(=O)CSc1nnc(COc2cc(C)ccc2C)o1	none
CC(=O)NS(=O)(=O)c1cccnc1Nc1cccc(Cl)c1	CYP2C9 inh 50
CNCc1ccccc1Sc1ccc(OC)c(OC)c1	CYP2C19 inh 57.7
Cc1cc(C)cc(NC(=O)C2CCCC2)c1	none
CC(C)(C)N1CC2(c3ccccc3)CN(C(C)(C)C)CC(c3ccccc3)(C1)C2=O	none
O=C(C1CCCN(S(=O)(=O)c2ccc(F)cc2)C1)N1CCCC1 (stereo not given)	none
Cc1ccc(N(C(=O)Cc2c[nH]c3ccccc23)C(C(=O)NC2CCCCC2)c2ccco2)cc1 (stereo not given)	CYP2C9 inh 94.0, CYP2C19 inh 84.2
CC1CCc2c(nc3ncnn3c2N2CCN(c3ccccc3)CC2)C1 (stereo not given)	CYP2C9 inh 90
Cc1cc(Nc2ccc(F)c(Cl)c2)n2ncnc2n1	none
Cn1c(C(=O)NCc2cccnc2)cc2sc(Cl)cc21	CYP2C9 inh 89, CYP2C19 inh 97
COCc1[nH]nc2c1C(c1sccc1C)C(C#N)=C(N)O2 (stereo not given)	none
Cc1[nH]nc(N=CC2=C(O)CC(C)(C)CC2=O)c1-c1ccc(Cl)cc1	PostGolgi yeast 79
CS(=O)(=O)N1CCC(C(=O)Nc2c(F)cccc2F)CC1	none
COc1ccc2cc(S(=O)(=O)N3CCCCC3)ccc2c1S(=O)(=O)N1CCCCC1	CYP2C9 inh 52
Cc1ccc(-n2nnnc2SCC(=O)c2c(N)n(CC(C)C)c(=O)n(C)c2=O)cc1	none
Cc1ccc(S(=O)(=O)c2cc3c(=O)n4cccc(C)c4nc3n(CC3CCCO3)c2=N)cc1 (stereo not given)	none (no result: PostGolgi yeast, PostGolgi ctrl)
NC(=O)C1(N2CCCCC2)CCN(C(=O)NC2CCCCC2)CC1	none
CCCCn1c(=O)[nH]c(=O)c2c1nc(-c1ccc(C#N)cc1)n2C1CCCC1	CYP2C9 inh 62
COC(=O)c1c(NC(=O)c2cnccn2)sc2c1CCC2	none
COc1ccc(CNC(=O)C(c2ccco2)N(Cc2cccs2)C(=O)Cc2cccs2)cc1 (stereo not given)	none
CC(=O)c1ccc(N2CCN(c3ccc(S(=O)(=O)N4CCN(C)CC4)cn3)CC2)cc1	none
CCN1CCN(CCNC(=O)CCCCCn2c(=O)[nH]c3cc(C(=O)OC)ccc3c2=O)CC1	CYP2C9 inh 53
Cc1ccc(S(=O)(=O)NCC(=O)OCN2C(=O)c3ccccc3C2=O)cc1	none
CC(=O)OC1c2ccccc2C(=O)N1Cc1ccccc1Cl (stereo not given)	CYP2C19 inh 98.9
Cc1ccc(Nc2nc(Oc3ccc(OCc4ccccc4)nn3)nc(N3CCOCC3)n2)cc1	CYP2C9 inh 77, CYP2C19 inh 82
COC(=O)COc1ccc(=O)n(-c2ccccc2)n1	CYP2C19 inh 63
COc1ccc(OCc2n[nH]c(=S)o2)cc1	CYP2C9 inh 88.6
CC(=O)c1ccccc1Oc1nc(CN2CCOCC2)nc2scc(-c3cccs3)c12	CYP2C9 inh 72, PostGolgi ctrl 42, CYP2C19 inh 85
CN(C)S(=O)(=O)N(CC(=O)Nc1ccccc1C(F)(F)F)c1ccccc1	CYP2C19 inh 88.2
CCCNC(=O)NC(=O)CSc1ncc(C(F)(F)F)cc1Cl	CYP2C19 inh 70
